For assay [1], the system named is TRPC4 beta (transient receptor potential cation channel C4), mouse. The experiment in a line: TRPC4 cation channel opening, retest – cell-based, Fluo4 calcium, HEK293 TRPC4beta/mu-opioid, duplicates, 10 µM, confirmation (AID 2426;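 active means fluorescence ratio normalized to control raised more than 50% in primary screen plus both repeat runs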). The following applies: Fluo4 calcium fluorescence, at 10 µM; hits give high values.
In assay [2] the test system is transient receptor potential cation channel C4 beta (TRPC4), mouse. The experiment in a line: TRPC4 cation channel opening, second retest – cell-based, second round, Fluo4, HEK293 TRPC4beta/mu-opioid, 1 µM, confirmation (AID 2461). The following applies: Fluo4 calcium fluorescence, at 1 µM; hits give high values.
Assay [3] relates to TRPC4 (transient receptor potential cation channel C4 beta), mouse. The experiment in a line: potentiation of DAMGO EC20 TRPC4 response – cell-based, second round, Fluo-4, HEK293 TRPC4beta/mu-opioid, 1 µM, confirmation (AID 2554;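 active means primary screen hit whose fluorescence ratio, in both repeats, exceeds the weak agonist control mean by 3 SD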). The following applies: DAMGO EC20, Fluo-4 calcium flux, at 1 µM; hits give high values.
For assay [4], the system named is TRPC4 beta (transient receptor potential cation channel C4), mouse. In words: potentiation of DAMGO EC20 TRPC4 response – cell-based, Fluo-4, HEK293 TRPC4beta/mu-opioid, confirmation (AID 2555;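 active means primary screen hit whose calcium fluorescence ratio, in both repeats, exceeds the weak agonist control mean by 3 SD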). The following applies: DAMGO EC20, Fluo-4 calcium flux, at 10 µM; hits give high values. A general note: A change in cytosolic calcium serves as a functional read-out for many receptors and channels.

For assay [5], the target named is Short transient receptor potential channel 4 (Mus musculus) (UniProt Q9QUQ5). The experiment in a line: blockers of DAMGO-evoked TRPC4 calcium flux – cell-based, Fluo4, HEK293 TRPC4beta/mu-opioid, confirmation (AID 2636;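 active means calcium signal cut by more than 3 SD below the full-agonist control yet still positive, in both repeats and the earlier primary screen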). The following applies: at 10 µM; hits give high values.
Assay [6] has the same target. In words: blockers of DAMGO-evoked TRPC4 calcium flux – cell-based, second round, Fluo4, HEK293 TRPC4beta/mu-opioid, 1 µM, confirmation (AID 2637;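 active means calcium signal ratio cut to more than 3 SD under the fully stimulated control mean yet still positive, in both repeats and the primary screen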). The following applies: at 1 µM; hits give high values.
Assay [7] shares this target. The experiment in a line: calcium entry via TRPC4 opening agents – cell-based, HEK293 TRPC4/mu-opioid, Fluo-4 calcium, dose response (AID 434937;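 active means primary screen activator hit with a dose response curve and TRPC4 channel activation at any tested dose; inactive means no activation, no dose response, or not a primary hit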).
For assay [8] the target is unchanged. The experiment in a line: potentiation of DAMGO-evoked TRPC4 calcium signal – cell-based, HEK293 TRPC4/mu-opioid, Fluo-4 calcium, EC20 DAMGO, dose response (AID 434941;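 active means earlier screen potentiator hit that boosts the TRPC4 ion channel at some dose, with a dose response; inactive means no potentiation, no dose response, or not a prior hit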;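 further: calcium entry triggered by an EC20 dose of DAMGO at the co-expressed mu-opioid receptor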).
For assay [9] the target is unchanged. The experiment in a line: block of DAMGO-driven TRPC4 calcium entry – cell-based, HEK293 TRPC4/mu-opioid, Fluo-4 calcium, dose response (AID 434942;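 active means primary screen inhibitor hit that blocks the TRPC4 channel at some tested dose, yielding a dose curve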).
The target in assay [10] is Short transient receptor potential channel 6 (Mus musculus) (UniProt Q61143). In words: TRPC6 blockade by TRPC4 inhibitor hits – cell-based, HEK293, membrane potential dye, duplicate, selectivity assay for TRPC4 inhibitor project, confirmation (AID 434948;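 active means active in primary screen and both duplicates, each dropping signal beyond three positive-control SD with fluorescence still positive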). The following applies: HEK293 TRPC6, membrane potential dye fluorescence, at 10 µM, stimulated with maximal-effect acetylcholine; hits give high values.

Assay [11] shares this target. The experiment in a line: TRPC6 opening by TRPC4 activator hits – cell-based, HEK293, membrane potential dye, duplicate, selectivity assay for TRPC4 activator project, confirmation (AID 434950;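 active means membrane potential signal rise above negative control mean plus 3 SD in both duplicates, also active in the earlier TRPC4 screen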). The following applies: HEK293 TRPC6, membrane potential fluorescence, at 10 µM; activation: hits give high values; outcome: activation.
Assay [12] has the same target. The experiment in a line: positive modulators of mouse TRPC6 channel – HEK293 cells, membrane potential dye, duplicate, selectivity assay for TRPC4 potentiator project, confirmation (AID 434952;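 active means compound raising the membrane signal above positive-control mean plus 3 SD in both repeats, and a primary screen hit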). The following applies: HEK293 TRPC6, membrane potential dye fluorescence, at 10 µM, maximal acetylcholine added after compound; hits give high values.
Assay [13] addresses Short transient receptor potential channel 4 (Mus musculus) (UniProt Q9QUQ5). The experiment in a line: calcium flux activators in TRPC4/5HT1a cells, counter-screen for TRPC4 activator project, cell-based, second counter screen, HEK293 TRPC4/5HT1a, Fluo-4 (AID 434977;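 active means calcium signal rise above buffer-control mean plus 5 SD in both duplicates, and also a hit in the primary screen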). The following applies: Fluo-4 calcium flux, at 10 µM; hits give high values.
The nature of assay [14]: serotonin-gated TRPC4 signal block – cell-based, second counter screen, HEK293 TRPC4/5HT1a, Fluo-4, counter-screen for TRPC4 inhibitor project, confirmation (AID 434978;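 active means primary screen active whose calcium signal fell more than 3 SD beyond the full-serotonin control mean in both duplicate plates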;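 on outcome: serotonin given first at submaximal then at maximal dose after compound preincubation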). The following applies: Fluo-4 calcium flux, at 10 µM, serotonin added to trigger calcium flux; hits give high values.
The test system of assay [15] is TRPC4 (mouse), co-expressed with 5HT1a in HEK293. The experiment in a line: enhancement of serotonin-evoked TRPC4 response – cell-based, second counter screen, HEK293 TRPC4/5HT1a, Fluo-4, counter-screen for TRPC4 potentiator project, confirmation (AID 434979;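 active means signal rise over 3 SD above mean of control wells given weak agonist, in both repeats and first screen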). The following applies: Fluo-4 calcium flux, at 10 µM, serotonin added at its EC20 dose; hits give high values.

Assay [16] can be described thus: nonspecific calcium rise without TRPC4 – cell-based, HEK293 mu-opioid receptor line, counter-screen for TRPC4 activator project, confirmation (AID 449723;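 active means hit in primary screen, with calcium signal over 5 SD above buffer well mean in both duplicates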;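 further: counter screen cells carry the mu-opioid receptor alone and lack TRPC4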). The following applies: HEK293 mu-opioid cells, Fluo-4 calcium fluorescence, at 10 µM; hits give high values.
A short description of assay [17]: nonspecific potentiation of DAMGO calcium response – cell-based, HEK293 mu-opioid receptor line, counter-screen for TRPC4 allosteric potentiator project, confirmation (AID 449724;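 active means calcium signal rise more than 3 SD above the low-dose agonist control mean, in both duplicate plates and the primary screen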;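 further: HEK293 cells carrying mu-opioid receptor only with no TRPC4 channel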). The following applies: HEK293 mu-opioid receptor cells, Fluo-4 calcium flux, at 10 µM, compound added before EC20 DAMGO stimulus; hits give high values.

15 molecules from PubChem BioAssay can be followed below.

For part of these data: Entries with a potency or affinity are not part of this list. Activity calls are given as the source filed them.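 How the source made its calls, unless noted: active means primary screen active and over 50% activation in each of two duplicate runs; inactive means the rest.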

Short transient receptor potential channel 4 (Mus musculus), sequence (Q9QUQ5 whole entry, looked up): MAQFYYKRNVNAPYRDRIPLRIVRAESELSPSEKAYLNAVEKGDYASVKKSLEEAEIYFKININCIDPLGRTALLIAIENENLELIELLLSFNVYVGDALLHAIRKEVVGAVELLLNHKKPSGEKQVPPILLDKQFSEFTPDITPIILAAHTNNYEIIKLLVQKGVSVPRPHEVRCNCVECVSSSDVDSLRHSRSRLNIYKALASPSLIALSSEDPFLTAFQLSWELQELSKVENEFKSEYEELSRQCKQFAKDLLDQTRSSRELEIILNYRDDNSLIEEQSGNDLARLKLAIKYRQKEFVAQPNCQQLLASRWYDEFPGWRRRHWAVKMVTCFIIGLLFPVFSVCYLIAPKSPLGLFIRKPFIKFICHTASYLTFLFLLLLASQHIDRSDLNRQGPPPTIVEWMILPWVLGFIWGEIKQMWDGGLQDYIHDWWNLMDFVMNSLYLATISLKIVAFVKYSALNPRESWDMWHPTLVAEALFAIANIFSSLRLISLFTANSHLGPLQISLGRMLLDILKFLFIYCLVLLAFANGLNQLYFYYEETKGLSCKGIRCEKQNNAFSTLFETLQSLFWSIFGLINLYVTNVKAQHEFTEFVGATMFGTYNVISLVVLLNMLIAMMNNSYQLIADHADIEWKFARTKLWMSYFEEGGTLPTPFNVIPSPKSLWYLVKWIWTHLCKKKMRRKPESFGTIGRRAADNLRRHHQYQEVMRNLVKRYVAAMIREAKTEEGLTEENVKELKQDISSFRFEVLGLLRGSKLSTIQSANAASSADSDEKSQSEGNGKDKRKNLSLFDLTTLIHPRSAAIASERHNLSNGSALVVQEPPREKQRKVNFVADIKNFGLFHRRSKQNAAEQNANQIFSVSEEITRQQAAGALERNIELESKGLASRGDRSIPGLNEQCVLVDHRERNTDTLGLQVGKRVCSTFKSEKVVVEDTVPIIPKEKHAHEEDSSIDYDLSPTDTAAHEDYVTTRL
Short transient receptor potential channel 6 (Mus musculus), sequence (Q61143 whole entry, looked up): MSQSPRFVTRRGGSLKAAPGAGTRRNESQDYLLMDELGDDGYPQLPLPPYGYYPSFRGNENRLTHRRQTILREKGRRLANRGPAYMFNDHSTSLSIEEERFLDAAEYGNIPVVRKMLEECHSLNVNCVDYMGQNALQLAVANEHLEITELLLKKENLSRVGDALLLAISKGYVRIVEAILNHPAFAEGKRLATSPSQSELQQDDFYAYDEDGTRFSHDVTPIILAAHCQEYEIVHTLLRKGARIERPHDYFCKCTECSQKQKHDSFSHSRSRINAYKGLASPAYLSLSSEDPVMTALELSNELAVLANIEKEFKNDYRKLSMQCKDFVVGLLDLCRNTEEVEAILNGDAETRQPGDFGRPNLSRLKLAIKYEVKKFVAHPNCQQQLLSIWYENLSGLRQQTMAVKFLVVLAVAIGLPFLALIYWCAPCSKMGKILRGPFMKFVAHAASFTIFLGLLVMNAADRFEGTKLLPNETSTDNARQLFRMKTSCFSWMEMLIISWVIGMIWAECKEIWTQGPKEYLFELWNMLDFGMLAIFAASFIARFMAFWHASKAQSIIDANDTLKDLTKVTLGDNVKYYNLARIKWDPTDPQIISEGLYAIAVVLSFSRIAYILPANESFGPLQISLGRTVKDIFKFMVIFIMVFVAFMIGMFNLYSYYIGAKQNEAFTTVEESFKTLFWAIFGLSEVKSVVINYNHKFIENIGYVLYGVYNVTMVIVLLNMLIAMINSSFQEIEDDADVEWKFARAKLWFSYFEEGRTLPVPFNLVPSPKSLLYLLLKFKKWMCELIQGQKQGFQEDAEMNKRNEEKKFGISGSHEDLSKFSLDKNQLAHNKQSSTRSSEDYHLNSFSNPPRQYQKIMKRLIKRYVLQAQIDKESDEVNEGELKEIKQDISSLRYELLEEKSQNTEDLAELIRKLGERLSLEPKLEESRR

Regarding `O=[N+]([O-])c1cc([N+](=O)[O-])c2oc(-c3ccccc3)c(Br)c2c1O`, the result in assay [1], in assay [2], in [3], in [4], in assay [5] and in assay [6] was inactive. The outcome in [7], in assay [8], in assay [9], in assay [10], in [11] and in [12] was inactive. The outcome in assay [13], in assay [14], in assay [15], in [16] and in [17] was inactive.
With `NC(=O)c1ccc(Oc2ccc3c(c2)CCC3)c([N+](=O)[O-])c1`, the outcome in [1], in assay [2], in [3], in assay [5], in assay [6] and in assay [7] was inactive. The outcome in assay [8], in [9], in assay [10], in assay [11], in assay [12] and in assay [13] was inactive. Besides, the outcome in assay [14], in [16] and in assay [17] was inactive. For the same molecule, the potentiation is 42% (active) in [4] and 84.5% (active) in [15].
Turning to `COc1ccc(NS(=O)(=O)c2csc(C(N)=O)c2)cc1OC`, the result in assay [1], in assay [2], in [3], in assay [4], in assay [5] and in assay [6] was inactive. For the same molecule, the outcome in assay [7], in assay [8], in assay [9], in assay [10], in assay [11] and in assay [12] was inactive. The result in [13], in [14], in assay [16] and in assay [17] was inactive. Besides, in [15], the potentiation is 12.9% (active).
Regarding `Cc1ccc(-c2c(C(=O)N/N=C/c3ccc(OC(C)C)cc3)nnn2-c2nonc2N)cc1`, the outcome in [1], in assay [2], in assay [3], in [4], in assay [5] and in [6] was inactive. Further, the outcome in assay [7], in assay [8], in assay [9], in assay [10], in assay [11] and in [12] was inactive. Further, the outcome in [13], in assay [14], in assay [16] and in assay [17] was inactive. The potentiation in assay [15] is 19.3% (active).
`C=CCn1c(SCCN2CCCCC2)nc2c1c(=O)[nH]c(=O)n2C`: the result in [1], in [2], in assay [5], in assay [6], in [7] and in assay [8] was inactive. Further, the result in assay [9], in assay [10], in assay [11], in assay [12], in [13] and in [14] was inactive. For the same molecule, the outcome in assay [16] and in [17] was inactive. Besides, the potentiation in assay [3] is 27% (active); in [4] it was 16% (active); in assay [15], 20% (active).
As for `CCOc1ccc2nc(N3CCCC(C(=O)NCC4CCCO4)C3)sc2c1` (stereo not given), the result in assay [1], in assay [2], in [3], in assay [4], in assay [5] and in assay [6] was inactive. The outcome in assay [7], in [8], in [9], in assay [10], in assay [11] and in assay [12] was inactive. Further, the result in assay [13], in assay [14], in assay [15], in [16] and in assay [17] was inactive.
Take `Cc1cc(OCCN2CCCC2)ccc1[N+](=O)[O-]`: the outcome in assay [1], in assay [2], in assay [5], in assay [6], in assay [7] and in [8] was inactive. In addition, the outcome in assay [9], in assay [10], in assay [11], in [12], in assay [13] and in [14] was inactive. For the same molecule, the outcome in assay [16] and in assay [17] was inactive. Further, the figures for the potentiation in assay [3], in assay [4] and in [15] were 11% (active), 11% (active) and 13.9% (active), respectively.
For `CCN1CCN(c2c(Cl)cccc2NC(=O)c2cc3ccccc3o2)CC1`, the outcome in [1], in assay [2], in [3], in [4], in [5] and in assay [6] was inactive. The outcome in assay [7], in assay [8], in assay [9], in [10], in [11] and in assay [12] was inactive. Also, the outcome in assay [13], in assay [14], in assay [16] and in assay [17] was inactive. Besides, the potentiation in assay [15] is 7.29% (active).
The term inhibition denotes the percentage by which the read-out fell short of the control. Take `Clc1ccc(OCCCc2nc(-c3ccncc3)no2)c(Cl)c1`: the outcome in assay [1], in [2], in assay [3], in [4], in [6] and in assay [7] was inactive. Also, the result in assay [8], in assay [9], in assay [10], in [11], in [12] and in assay [13] was inactive. Further, the outcome in assay [15], in assay [16] and in assay [17] was inactive. In addition, the inhibition in assay [5] is 91% (active); in [14], 30.7% (active).
Take `CC(C)(C)NC(=S)N/N=C\c1ccc(-c2ccc([N+](=O)[O-])cc2)o1`: the result in [1], in assay [2], in assay [3], in assay [4], in assay [5] and in assay [6] was inactive. Besides, the outcome in assay [7], in [8], in [9], in [10], in [11] and in assay [13] was inactive. The result in assay [14], in [16] and in [17] was inactive. For the same molecule, the potentiation, percent of control in assay [12] is 142% (active). Besides, the potentiation in [15] is 15.4% (active).
Regarding `CCCCNC(=O)/C(C#N)=C/c1ccc(F)cc1F`, the result in assay [1], in assay [2], in assay [3], in assay [5], in [6] and in assay [7] was inactive. In addition, the outcome in assay [8], in assay [9], in assay [10], in assay [11], in assay [12] and in assay [13] was inactive. In addition, the result in assay [14], in assay [15], in assay [16] and in [17] was inactive. The potentiation in assay [4] is 9% (active).
For `Cc1sc2ncnc(SCC(=O)N(C)C3CCS(=O)(=O)C3)c2c1C` (stereo not given), the result in [1], in [2], in assay [3], in assay [5], in [6] and in assay [7] was inactive. Moreover, the result in assay [8], in assay [9], in assay [10], in assay [11], in [12] and in [13] was inactive. The outcome in [14], in assay [16] and in assay [17] was inactive. Moreover, the values for the potentiation in [4] and in assay [15] were 24% (active) and 13.2% (active), respectively.
In the case of `CC(C)CCn1c(Sc2nc3ccccc3o2)nc2c1c(=O)[nH]c(=O)n2C`, the outcome in [1], in [2], in [3], in [5], in assay [6] and in [7] was inactive. The result in assay [8], in assay [9], in assay [10], in [11], in assay [12] and in [13] was inactive. Further, the outcome in assay [14], in [16] and in assay [17] was inactive. Further, the potentiation in [4] was 13% (active); in assay [15] it was 45% (active).
Take `C/C(CC(=O)NCc1ccc(Cl)cc1)=N\NC(=O)COc1ccc(C)cc1Br`: the outcome in assay [1], in assay [2], in [3], in [4], in [5] and in assay [6] was inactive. Moreover, the outcome in [7], in [8], in [9], in assay [10], in assay [11] and in [12] was inactive. Also, the outcome in assay [13], in assay [14], in [15], in assay [16] and in assay [17] was inactive.
For the molecule `Cc1cc2oc(C(=O)N(Cc3ccco3)C3CCS(=O)(=O)C3)cc(=O)c2cc1Cl` (stereo not given), the outcome in assay [1], in assay [2], in [3], in assay [5], in [6] and in [7] was inactive. Also, the outcome in assay [8], in assay [9], in assay [10], in assay [11], in [12] and in [13] was inactive. Further, the outcome in assay [14], in assay [16] and in assay [17] was inactive. The potentiation in assay [4] was 66% (active); in [15], 70.9% (active).
